Laboratory results published in the supplement of paper PMC9694430.

Key:
Experiment in all cases: thermal shift delta Tm vs DMSO control; higher = stronger stabilization (binding)
Conditions in all cases: 12.5 µM; protein concentration 2 µM
[1] = tested on: LOC_OS02G45750-cb003
Outline: (§1)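 Heating from 25°C to 95°C at 0.05°C/s, fluorescence was recorded for 19.5 μl wells of 2 μM E. coli-expressed, purified rice kinase domain in 100 mM potassium phosphate pH 7.5, 150 mM NaCl, 10% glycerol and 5 × SYPRO Orange with compound in DMSO. Boltzmann fits gave melting temperatures for this differential scanning fluorimetry assay. The shift reported is the mean of three replicates against the DMSO-only protein.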

[2] = tested on: LOC_OS02G54510-cb004
Outline: as §1

[3] = tested on: LOC_OS03G04050-cb001
Outline: as §1

[4] = tested on: LOC_OS03G12390-cb001
Outline: as §1

[5] = tested on: LOC_OS03G27990-cb004
Outline: as §1

[6] = tested on: LOC_OS03G50450-cb001
Outline: as §1

[7] = tested on: LOC_OS03G50810-cb003
Outline: as §1

[8] = tested on: LOC_OS04G35114-cb001
Outline: as §1

[9] = tested on: T1, LOC_OS04G38480-cb003
T1 sequence (whole entry): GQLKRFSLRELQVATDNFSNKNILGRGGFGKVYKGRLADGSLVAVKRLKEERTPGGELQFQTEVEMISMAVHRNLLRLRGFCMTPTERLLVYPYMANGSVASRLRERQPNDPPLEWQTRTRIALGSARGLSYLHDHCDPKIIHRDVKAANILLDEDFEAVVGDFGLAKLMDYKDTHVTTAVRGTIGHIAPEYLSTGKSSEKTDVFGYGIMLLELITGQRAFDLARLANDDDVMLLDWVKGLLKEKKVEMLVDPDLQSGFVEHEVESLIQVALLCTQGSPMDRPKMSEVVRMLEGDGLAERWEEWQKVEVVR
Outline: as §1

[10] = tested on: T2, LOC_OS04G41100-cb001
T2 sequence (whole entry): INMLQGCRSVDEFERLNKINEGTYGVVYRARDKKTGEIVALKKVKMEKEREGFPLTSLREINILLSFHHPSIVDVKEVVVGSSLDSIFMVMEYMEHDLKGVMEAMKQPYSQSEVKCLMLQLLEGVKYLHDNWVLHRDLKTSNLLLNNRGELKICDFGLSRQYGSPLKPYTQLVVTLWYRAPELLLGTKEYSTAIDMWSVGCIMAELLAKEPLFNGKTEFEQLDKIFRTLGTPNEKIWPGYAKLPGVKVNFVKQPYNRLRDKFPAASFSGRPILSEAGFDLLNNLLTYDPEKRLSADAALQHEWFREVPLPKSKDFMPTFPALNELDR
Outline: as §1

[11] = tested on: LOC_OS04G57630-cb004
Outline: as §1

[12] = tested on: LOC_OS05G07850-cb002
Outline: as §1

[13] = tested on: LOC_OS05G16824-cb004
Outline: as §1

[14] = tested on: LOC_OS05G28520-cb001
Outline: as §1

[15] = tested on: LOC_OS05G30820-cb001
Outline: as §1

[16] = tested on: LOC_OS05G43570-cb004
Outline: as §1

[17] = tested on: LOC_OS06G16330-cb003
Outline: as §1

[18] = tested on: T3, LOC_OS06G22820-cb001
T3 sequence (whole entry): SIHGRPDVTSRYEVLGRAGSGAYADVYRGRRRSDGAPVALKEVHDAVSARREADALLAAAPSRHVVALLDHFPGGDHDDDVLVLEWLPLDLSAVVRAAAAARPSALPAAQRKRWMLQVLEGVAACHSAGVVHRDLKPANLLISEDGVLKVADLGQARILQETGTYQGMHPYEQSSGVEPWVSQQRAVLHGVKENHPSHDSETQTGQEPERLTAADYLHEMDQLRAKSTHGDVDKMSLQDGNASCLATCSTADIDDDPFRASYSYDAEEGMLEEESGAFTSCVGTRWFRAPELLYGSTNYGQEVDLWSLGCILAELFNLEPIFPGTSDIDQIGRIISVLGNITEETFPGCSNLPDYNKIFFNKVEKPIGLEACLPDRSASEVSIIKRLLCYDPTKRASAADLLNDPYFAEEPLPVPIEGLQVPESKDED
Outline: as §1

[19] = tested on: LOC_OS07G06570-cb004
Outline: as §1

[20] = tested on: LOC_OS07G07230-cb001
Outline: as §1
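Also: purified Escherichia coli-expressed rice kinase domain construct.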

Sequence of LOC_OS06G16330-cb003 (as listed by the source): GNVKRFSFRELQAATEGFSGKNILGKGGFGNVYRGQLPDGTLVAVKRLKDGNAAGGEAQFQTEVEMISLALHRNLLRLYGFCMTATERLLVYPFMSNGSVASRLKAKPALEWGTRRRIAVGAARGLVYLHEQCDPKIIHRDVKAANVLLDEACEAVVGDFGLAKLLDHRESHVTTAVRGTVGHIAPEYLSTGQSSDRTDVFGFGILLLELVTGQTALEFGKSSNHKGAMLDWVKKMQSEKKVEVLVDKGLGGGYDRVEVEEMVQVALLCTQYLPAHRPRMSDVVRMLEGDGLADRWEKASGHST

| Structure (SMILES) | thermal shift delta Tm [1] | thermal shift delta Tm [2] | thermal shift delta Tm [3] | thermal shift delta Tm [4] | thermal shift delta Tm [5] | thermal shift delta Tm [6] | thermal shift delta Tm [7] | thermal shift delta Tm [8] | thermal shift delta Tm [9] | thermal shift delta Tm [10] | thermal shift delta Tm [11] | thermal shift delta Tm [12] | thermal shift delta Tm [13] | thermal shift delta Tm [14] | thermal shift delta Tm [15] | thermal shift delta Tm [16] | thermal shift delta Tm [17] | thermal shift delta Tm [18] | thermal shift delta Tm [19] | thermal shift delta Tm [20] |
| --- | --- | --- | --- | --- | --- | --- | --- | --- | --- | --- | --- | --- | --- | --- | --- | --- | --- | --- | --- | --- |
| COc1cc2ncc(-c3ccccc3)nc2cc1OC [Tyrphostin AG 1296] | 4.58 °C | -0.11 °C | 0.13 °C | 0.49 °C | 0.74 °C | 0.48 °C | 1.56 °C | 3.93 °C | 0.73 °C | 0.13 °C | 0.05 °C | 5.59 °C | 2.99 °C | -0.06 °C | 0.8 °C | 0.08 °C | 2.24 °C | 0.24 °C | 1.65 °C | 0.83 °C |
| O=c1nc(N2CCOCC2)oc2c(-c3cccc4c3sc3ccccc34)cccc12 | 0.04 °C | -0.35 °C | -0.14 °C | -0.44 °C | -0.35 °C | 0.04 °C | -0.24 °C | -0.68 °C | 0.64 °C | 0.24 °C | -0.05 °C | 1.07 °C | 1.26 °C | -0.27 °C | -0.09 °C | -0.65 °C | -1.74 °C | 0.33 °C | 0.14 °C | 0.66 °C |
| COc1cc(-c2cc(-c3ccc(N4CCNCC4)cc3)cnc2C)cc(OC)c1OC | 2.4 °C | 0.19 °C | 0.41 °C | -0.01 °C | 0.29 °C | 0.65 °C | 0.51 °C | 2.27 °C | 1.94 °C | 0.29 °C | 0.42 °C | 3.83 °C | 0.31 °C | 0.5 °C | 0.25 °C | 0.17 °C | 2.03 °C | 0.21 °C | 0.35 °C | 0.01 °C |
| CNC(=O)c1cc(Oc2ccc(NC(=O)Nc3ccc(Cl)c(C(F)(F)F)c3)c(F)c2)ccn1 [Regorafenib (BAY 73-4506)] | 0.96 °C | 0.56 °C | 0.64 °C | 0.1 °C | 0.17 °C | 0.33 °C | 0.11 °C | 0.48 °C | 0.48 °C | 0.52 °C | 0.11 °C | 1.47 °C | -2.37 °C | 0.42 °C | 0.34 °C | 0.38 °C | -0.02 °C | 0.83 °C | 0.59 °C | 0.35 °C |
| Oc1cc(O)cc(/C=C/c2ccc(O)c(O)c2)c1 [Piceatannol] | -0.87 °C | 0.68 °C | 0.78 °C | -0.65 °C | 0.48 °C | 0.23 °C | 0.47 °C | 0.4 °C | 1.45 °C | 0.8 °C | 0.71 °C | 2.79 °C | -0.53 °C | 1.37 °C | 0.74 °C | 0.72 °C | 1.4 °C | 0.94 °C | 0.43 °C | 0.27 °C |
| CC(C)c1cnn2c(NCc3ccccc3-n3cccn3)nc(OC3CCCNC3)nc12 (stereo not given) | 0.32 °C | -0.14 °C | 0.32 °C | 0.22 °C | 0.11 °C | 0.09 °C | 0.5 °C | 0.48 °C | 1.13 °C | 0.57 °C | 0.19 °C | 0.48 °C | 1.46 °C | 0.66 °C | 0.31 °C | 0.57 °C | 0.17 °C | 1.22 °C | 0.4 °C | -0.33 °C |
| CC(C)(C)NS(=O)(=O)c1cncc(-c2cc(F)c3nc(N)nn3c2)c1 | 0.74 °C | 0.24 °C | 0.64 °C | 0.19 °C | 0.94 °C | 0.53 °C | 0.4 °C | 0.87 °C | 0.98 °C | 0.29 °C | 0.3 °C | 1.74 °C | 0.61 °C | 0.78 °C | 0.53 °C | 0.59 °C | 0.88 °C | 0.87 °C | 1.73 °C | 0.06 °C |
| O=C(Nc1cccc(C(F)(F)F)c1)c1cccc2cc(Oc3cc(CO)ncn3)ccc12 | 0.82 °C | 0.52 °C | 0.59 °C | -0.09 °C | 0.52 °C | 0.11 °C | 0.03 °C | 0.55 °C | 1.4 °C | 0.37 °C | 0.45 °C | -0.21 °C | -4.53 °C | 0.52 °C | 0.8 °C | 0.31 °C | -0.18 °C | 0.78 °C | 0.98 °C | 0.86 °C |
| C=CC(=O)N1CCC(Oc2cc3c(Nc4ccc(Cl)c(Cl)c4F)ncnc3cc2OC)CC1 [Poziotinib (HM781-36B)] | 2.04 °C | 1.05 °C | 0 °C | 3.61 °C | 0.49 °C | 1.57 °C | 0.16 °C | 4.23 °C | 1.12 °C | 0.18 °C | 0.32 °C | 4.97 °C | -0.85 °C | 0.58 °C | 0.44 °C | 0.15 °C | 8.31 °C | 0.44 °C | 0.72 °C | 0.28 °C |
| COc1cc2nccc(Oc3ccc(NC(=O)C4(C(=O)Nc5ccc(F)cc5)CC4)cc3)c2cc1OC | 1.97 °C | 1.19 °C | 0.5 °C | 0.4 °C | 0.27 °C | 0.3 °C | 0.76 °C | 1.45 °C | 2.61 °C | 0.93 °C | 2.62 °C | 12.8 °C | 3.14 °C | 7.75 °C | 0.54 °C | 0.51 °C | 5.17 °C | 1.2 °C | 0.82 °C | 0.35 °C |
| C[C@H](Nc1ncnc2nc[nH]c12)c1cc2cccc(Cl)c2c(=O)n1-c1ccccc1 [Duvelisib (IPI-145, INK1197)] | -1.36 °C | 2.02 °C | -0.19 °C | -0.34 °C | -0.31 °C | 0.38 °C | 0.72 °C | -1.37 °C | 0.01 °C | 0.58 °C | -0.24 °C | 0.17 °C | 0.84 °C | 0.82 °C | 0.45 °C | 0.49 °C | 0.28 °C | 0.69 °C | 0.07 °C | 12.2 °C |
| Nc1ccc(-c2ccc3ncc4ccc(=O)n(-c5cccc(C(F)(F)F)c5)c4c3c2)cn1 [Torin 2] | 2.36 °C | -0.06 °C | 0.2 °C | 0.23 °C | 0.43 °C | 0.37 °C | 0.92 °C | 2.97 °C | 0.88 °C | 0.27 °C | 0.09 °C | 9.25 °C | 2.46 °C | 0.76 °C | 0.48 °C | 0.35 °C | 2.11 °C | 0.56 °C | 1.44 °C | 0.3 °C |
